# Laboratory results taken from PubChem BioAssay AID1159580 (chemical genetic matrix, 2015).
# Screen size: about 5,500 compounds; about 2,000 (36%) were called active. Not shown: some 18% with an inconclusive outcome. Some of the results follow. Unmarked numbers belong to inactive results. No stated cut-off is given here; in the data, active means normalized growth mostly below about 0.91 (no sharp cut-off); inconclusive means no clear call, values can overlap the other calls; inactive means mostly above about 0.92.
# Assay: chemical genetic growth profiling, strain panel (AID 1159580);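 further: tested at 20 µM; growth read once vehicle control cultures reached saturation at 30 °C; 1 = growth at the plate median or of vehicle wells; lower values mean less growth of the strain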
# Conditions: S. cerevisiae deletion strains, growth OD
smiles,measurement,setting,value
COc1cc2c(cc1OC)[C@@H]1C(=O)c3ccc(O)c(CC=C(C)C)c3O[C@@H]1CO2,normalized growth,"locus YAL021C, strain ccr4, active compounds read low",1.12 [resistant] (active)
same,normalized growth,"locus YAL026C, strain drs2, active compounds read low",1.01
same,normalized growth,"locus YAL030W, strain snc1, active compounds read low",1.03
same,normalized growth,"locus YBL061C, strain skt5, active compounds read low",0.958
same,normalized growth,"locus YBR009C, strain hhf1, active compounds read low",1.03
same,normalized growth,"locus YBR021W, strain FUR4, active compounds read low",0.989
same,normalized growth,"locus YBR023C, strain chs3, active compounds read low",0.987
same,normalized growth,"locus YBR171W, strain sec66, active compounds read low",0.998
same,normalized growth,"locus YBR229C, strain ROT2, active compounds read low",0.986
same,normalized growth,"locus YBR231C, strain swc5, active compounds read low",1.01
same,normalized growth,"locus YBR279W, strain paf1, active compounds read low",1.12 [resistant] (active)
same,normalized growth,"locus YCL011C, strain gbp2, active compounds read low",1.06
same,normalized growth,"locus YCL016C, strain dcc1, active compounds read low",0.965
same,normalized growth,"locus YCL029C, strain bik1, active compounds read low",0.984
same,normalized growth,"locus YCL061C, strain MRC1, active compounds read low",0.985
same,normalized growth,"locus YCL069W, strain vba3, active compounds read low",1
same,normalized growth,"locus YCR088W, strain abp1, active compounds read low",1
same,normalized growth,"locus YDL005C, strain med2, active compounds read low",1.05
same,normalized growth,"locus YDL035C, strain GPR1, active compounds read low",1.02
same,normalized growth,"locus YDL040C, strain nat1, active compounds read low",0.975
same,normalized growth,"locus YDL074C, strain BRE1, active compounds read low",0.961
same,normalized growth,"locus YDL101C, strain DUN1, active compounds read low",0.969
same,normalized growth,"locus YDL134C, strain PPH21, active compounds read low",0.967
same,normalized growth,"locus YDL185W, strain tfp1, active compounds read low",0.974
same,normalized growth,"locus YDL192W, strain arf1, active compounds read low",1.03
same,normalized growth,"locus YDR001C, strain nth1, active compounds read low",1.01
same,normalized growth,"locus YDR069C, strain doa4, active compounds read low",1.08
same,normalized growth,"locus YDR101C, strain arx1, active compounds read low",1.05
same,normalized growth,"locus YDR137W, strain rgp1, active compounds read low",1.02
same,normalized growth,"locus YDR159W, strain sac3, active compounds read low",1.07
same,normalized growth,"locus YDR162C, strain NBP2, active compounds read low",0.978
same,normalized growth,"locus YDR195W, strain ref2",0.963
same,normalized growth,"locus YDR297W, strain sur2, active compounds read low",1.05
same,normalized growth,"locus YDR318W, strain mcm21, active compounds read low",1.01
same,normalized growth,"locus YDR334W, strain swr1, active compounds read low",1
same,normalized growth,"locus YDR335W, strain msn5, active compounds read low",1.02
same,normalized growth,"locus YDR388W, active compounds read low",0.982
same,normalized growth,"locus YDR392W, strain spt3, active compounds read low",0.91
same,normalized growth,"locus YDR502C, strain sam2, active compounds read low",0.971
same,normalized growth,"locus YEL003W, strain gim4, active compounds read low",1.03
same,normalized growth,"locus YEL037C, strain rad23, active compounds read low",1.03
same,normalized growth,"locus YEL061C, strain CIN8 (second series), active compounds read low",1.06
same,normalized growth,"locus YEL061C, strain CIN8, active compounds read low",0.992
same,normalized growth,"locus YER015W, strain faa2, active compounds read low",1.01
same,normalized growth,"locus YER016W, strain bim1, active compounds read low",1.07
same,normalized growth,"locus YER110C, active compounds read low",0.966
same,normalized growth,"locus YER111C, strain swi4, active compounds read low",1.02
same,normalized growth,"locus YER155C, strain BEM2 (second series), active compounds read low",0.979
same,normalized growth,"locus YER155C, strain BEM2, active compounds read low",0.982
same,normalized growth,"locus YER167W, strain BCK2, active compounds read low",0.998
same,normalized growth,"locus YFR010W, strain ubp6, active compounds read low",1.01
same,normalized growth,"locus YGL078C, strain dbp3, active compounds read low",1.02
same,normalized growth,"locus YGL086W, strain mad1, active compounds read low",1.02
same,normalized growth,"locus YGL167C, strain pmr1, active compounds read low",0.988
same,normalized growth,"locus YGL173C, strain kem1, active compounds read low",1.01
same,normalized growth,"locus YGL227W, strain vid30, active compounds read low",0.997
same,normalized growth,"locus YGL240W, strain doc1, active compounds read low",1.03
same,normalized growth,"locus YGL248W, strain PDE1, active compounds read low",0.932
same,normalized growth,"locus YGL253W, strain hxk2, active compounds read low",1.02
same,normalized growth,"locus YGR078C, strain PAC10, active compounds read low",0.975
same,normalized growth,"locus YGR135W, strain pre9, active compounds read low",0.952
same,normalized growth,"locus YGR229C, strain SMI1, active compounds read low",1.19
same,normalized growth,"locus YGR252W, strain gcn5, active compounds read low",0.999
same,normalized growth,"locus YHR013C, strain ard1, active compounds read low",1.02
same,normalized growth,"locus YHR027C, strain rpn1, active compounds read low",1.03
same,normalized growth,"locus YHR030C, strain SLT2, active compounds read low",0.994
same,normalized growth,"locus YHR079C, strain IRE1 (second series), active compounds read low",1
same,normalized growth,"locus YHR094C, strain hxt1, active compounds read low",0.988
same,normalized growth,"locus YHR129C, strain ARP1, active compounds read low",0.984
same,normalized growth,"locus YHR142W, strain chs7, active compounds read low",1.02
same,normalized growth,"locus YHR200W, strain rpn10, active compounds read low",1
same,normalized growth,"locus YIL066C, strain RNR3, active compounds read low",0.981
same,normalized growth,"locus YIL073C, strain SPO22, active compounds read low",0.913
same,normalized growth,"locus YIL125W, strain kgd1, active compounds read low",0.994
same,normalized growth,"locus YIR030C, strain dcg1, active compounds read low",0.981
same,normalized growth,"locus YJL092W, strain hpr5, active compounds read low",1
same,normalized growth,"locus YJL095W, strain BCK1 (second series), active compounds read low",1.02
same,normalized growth,"locus YJL095W, strain BCK1, active compounds read low",0.953
same,normalized growth,"locus YJL115W, strain asf1, active compounds read low",1.06
same,normalized growth,"locus YJL129C, strain trk1, active compounds read low",1.17 [resistant] (active)
same,normalized growth,"locus YJL134W, strain LCB3, active compounds read low",0.978
same,normalized growth,"locus YJL154C, strain vps35, active compounds read low",1.01
same,normalized growth,"locus YJL164C, strain tpk1, active compounds read low",1.02
same,normalized growth,"locus YJL166W, strain qcr8, active compounds read low",1.06
same,normalized growth,"locus YJL168C, strain set2, active compounds read low",0.979
same,normalized growth,"locus YJL187C, strain SWE1 (second series), active compounds read low",0.951
same,normalized growth,"locus YJL187C, strain SWE1, active compounds read low",1.1 [resistant] (active)
same,normalized growth,"locus YJR043C, strain POL32, active compounds read low",1.05
same,normalized growth,"locus YKL009W, strain mrt4, active compounds read low",0.93
same,normalized growth,"locus YKL068W, active compounds read low",0.969
same,normalized growth,"locus YKL085W, strain MDH1 (second series), active compounds read low",0.963
same,normalized growth,"locus YKL085W, strain MDH1, active compounds read low",0.963
same,normalized growth,"locus YKL160W, strain elf1, active compounds read low",1.02
same,normalized growth,"locus YKR001C, strain vps1, active compounds read low",1.02
same,normalized growth,"locus YKR026C, strain gcn3, active compounds read low",1
same,normalized growth,"locus YKR091W, strain srl3, active compounds read low",1.03
same,normalized growth,"locus YLL001W, strain dnm1, active compounds read low",1
same,normalized growth,"locus YLL026W, active compounds read low",1.03
same,normalized growth,"locus YLL041C, strain sdh2, active compounds read low",1.09 [resistant] (active)
same,normalized growth,"locus YLR027C, strain aat2, active compounds read low",1.07
same,normalized growth,"locus YLR039C, strain RIC1, active compounds read low",0.925
same,normalized growth,"locus YLR058C, strain SHM2, active compounds read low",0.98
same,normalized growth,"locus YLR102C, strain apc9, active compounds read low",0.991
same,normalized growth,"locus YLR221C, strain rsa3, active compounds read low",1.04
same,normalized growth,"locus YLR258W, strain gsy2, active compounds read low",1.06
same,normalized growth,"locus YLR262C, strain YPT6 (second series), active compounds read low",0.97
same,normalized growth,"locus YLR262C, strain YPT6, active compounds read low",0.906
same,normalized growth,"locus YLR268W, strain sec22, active compounds read low",1.02
same,normalized growth,"locus YLR320W, strain mms22, active compounds read low",0.961
same,normalized growth,"locus YLR330W, strain CHS5, active compounds read low",0.99
same,normalized growth,"locus YLR342W, strain FKS1 (second series), active compounds read low",1.06
same,normalized growth,"locus YLR342W, strain FKS1, active compounds read low",1.02
same,normalized growth,"locus YLR357W, strain rsc2, active compounds read low",1.05
same,normalized growth,"locus YLR370C, strain arc18, active compounds read low",1
same,normalized growth,"locus YLR371W, strain rom2, active compounds read low",1.02
same,normalized growth,"locus YLR384C, strain iki3, active compounds read low",0.971
same,normalized growth,"locus YLR418C, strain cdc73, active compounds read low",1
same,normalized growth,"locus YML016C, strain PPZ1, active compounds read low",1
same,normalized growth,"locus YML032C, strain rad52, active compounds read low",1.01
same,normalized growth,"locus YML120C, strain ndi1, active compounds read low",0.976
same,normalized growth,"locus YML124C, strain tub3, active compounds read low",0.989
same,normalized growth,"locus YMR058W, strain fet3, active compounds read low",1
same,normalized growth,"locus YMR078C, strain ctf18, active compounds read low",1.01
same,normalized growth,"locus YMR125W, strain sto1, active compounds read low",1.01
same,normalized growth,"locus YMR129W, active compounds read low",1.01
same,normalized growth,"locus YMR205C, strain PFK2, active compounds read low",1.02
same,normalized growth,"locus YMR223W, strain ubp8, active compounds read low",0.995
same,normalized growth,"locus YMR231W, strain pep5, active compounds read low",0.959
same,normalized growth,"locus YMR307W, strain GAS1, active compounds read low",1.1
same,normalized growth,"locus YNL067W, strain RPL9B, active compounds read low",0.958
same,normalized growth,"locus YNL071W, strain lat1, active compounds read low",1.02
same,normalized growth,"locus YNL128W, strain TEP1, active compounds read low",0.966
same,normalized growth,"locus YNL209W, strain ssb2, active compounds read low",1.05
same,normalized growth,"locus YNL233W, strain BNI4, active compounds read low",0.947
same,normalized growth,"locus YNL248C, strain rpa49, active compounds read low",1.01
same,normalized growth,"locus YNL250W, strain rad50, active compounds read low",0.923
same,normalized growth,"locus YNL271C, strain bni1, active compounds read low",1
same,normalized growth,"locus YNL298W, strain CLA4, active compounds read low",0.959
same,normalized growth,"locus YNL307C, strain MCK1, active compounds read low",0.967
same,normalized growth,"locus YNL322C, strain KRE1 (second series), active compounds read low",1.04
same,normalized growth,"locus YNL322C, strain KRE1, active compounds read low",0.985
same,normalized growth,"locus YNR049C, strain mso1, active compounds read low",0.999
same,normalized growth,"locus YNR052C, strain pop2, active compounds read low",0.986
same,normalized growth,"locus YOL012C, strain htz1",0.715
same,normalized growth,"locus YOL147C, strain pex11, active compounds read low",0.987
same,normalized growth,"locus YOR001W, strain rrp6, active compounds read low",1.05
same,normalized growth,"locus YOR061W, strain CKA2, active compounds read low",0.99
same,normalized growth,"locus YOR069W, strain VPS5, active compounds read low",0.98
same,normalized growth,"locus YOR070C, strain gyp1, active compounds read low",1.02
same,normalized growth,"locus YOR080W, strain dia2, active compounds read low",1.07
same,normalized growth,"locus YOR083W, strain WHI5, active compounds read low",1
same,normalized growth,"locus YOR106W, strain vam3, active compounds read low",1.13 [resistant] (active)
same,normalized growth,"locus YOR136W, strain idh2, active compounds read low",0.98
same,normalized growth,"locus YOR144C, strain elg1, active compounds read low",0.993
same,normalized growth,"locus YOR184W, strain ser1, active compounds read low",1.08
same,normalized growth,"locus YOR265W, strain rbl2, active compounds read low",1
same,normalized growth,"locus YOR270C, strain vph1, active compounds read low",0.971
same,normalized growth,"locus YOR290C, strain snf2, active compounds read low",1.01
same,normalized growth,"locus YOR316C, strain cot1, active compounds read low",0.966
same,normalized growth,"locus YPL051W, strain arl3, active compounds read low",1
same,normalized growth,"locus YPL055C, strain LGE1, active compounds read low",1.01
same,normalized growth,"locus YPL078C, strain atp4, active compounds read low",1.01
same,normalized growth,"locus YPL106C, strain sse1, active compounds read low",1.11
same,normalized growth,"locus YPL240C, strain hsp82, active compounds read low",1.11 [resistant] (active)
same,normalized growth,"locus YPR119W, strain clb2, active compounds read low",0.986
same,normalized growth,"locus YPR141C, strain kar3, active compounds read low",1.01
same,normalized growth,"locus YPR163C, strain tif3, active compounds read low",1.01
same,normalized growth,"locus YPR167C, strain met16, active compounds read low",0.987
same,normalized growth,"strain wtn01, active compounds read low",1.04
